Assay results from publication PMC4336329 (PLoS ONE, 2015).
Out of some 310,000 compounds screened, about 14,000 (4.5%) showed an effect of 50% or more. The effect is printed as a negative number. This excerpt belongs to a sample that is enriched for strong results.

Biological target: human ether-à-go-go-related gene (hERG) potassium channel (human, UniProt Q12809)
Assay: primary screen, population patch clamp on CHO cells stably expressing hERG; higher = less effect of the substance
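Also: peak tail current of the secondary pulse compared with the same well before compound.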

Sequence of human ether-à-go-go-related gene (hERG) potassium channel (Q12809 whole entry, looked up): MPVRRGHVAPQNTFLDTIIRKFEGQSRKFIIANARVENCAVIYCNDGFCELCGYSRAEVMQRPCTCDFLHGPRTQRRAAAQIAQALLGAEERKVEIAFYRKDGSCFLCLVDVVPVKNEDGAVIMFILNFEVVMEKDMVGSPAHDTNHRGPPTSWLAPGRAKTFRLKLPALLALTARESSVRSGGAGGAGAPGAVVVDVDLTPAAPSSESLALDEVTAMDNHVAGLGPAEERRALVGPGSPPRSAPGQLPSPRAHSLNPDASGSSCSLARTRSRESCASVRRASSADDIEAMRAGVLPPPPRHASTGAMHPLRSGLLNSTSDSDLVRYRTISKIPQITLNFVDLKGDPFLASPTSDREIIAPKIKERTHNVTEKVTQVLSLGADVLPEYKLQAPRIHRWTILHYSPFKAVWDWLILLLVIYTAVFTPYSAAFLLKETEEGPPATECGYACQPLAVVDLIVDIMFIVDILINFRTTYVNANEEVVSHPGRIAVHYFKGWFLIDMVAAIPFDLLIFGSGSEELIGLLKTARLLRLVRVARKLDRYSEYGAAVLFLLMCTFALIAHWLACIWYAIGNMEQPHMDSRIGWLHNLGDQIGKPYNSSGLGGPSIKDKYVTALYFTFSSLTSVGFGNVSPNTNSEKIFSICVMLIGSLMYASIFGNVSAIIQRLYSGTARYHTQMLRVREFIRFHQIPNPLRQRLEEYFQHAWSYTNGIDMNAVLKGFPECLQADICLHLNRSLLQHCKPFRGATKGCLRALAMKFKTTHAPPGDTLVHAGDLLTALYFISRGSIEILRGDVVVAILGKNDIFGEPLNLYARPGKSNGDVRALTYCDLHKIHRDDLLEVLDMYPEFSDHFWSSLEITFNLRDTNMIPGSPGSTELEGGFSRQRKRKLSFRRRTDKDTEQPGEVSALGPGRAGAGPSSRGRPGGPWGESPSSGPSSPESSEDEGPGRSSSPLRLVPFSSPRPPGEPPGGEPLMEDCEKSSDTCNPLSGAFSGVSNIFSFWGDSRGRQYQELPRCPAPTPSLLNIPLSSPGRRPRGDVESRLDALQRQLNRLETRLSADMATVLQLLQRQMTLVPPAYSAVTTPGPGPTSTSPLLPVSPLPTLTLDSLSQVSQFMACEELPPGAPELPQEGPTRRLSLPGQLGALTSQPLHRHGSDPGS

| SMILES | hERG current change (%, negative = inhibition) at 10uM [%] |
| --- | --- |
| Cc1ccc(C(C)C)c(OCc2nn(CC(=O)c3ccc(Cl)cc3)c3[n+]2CCCCC3)c1.[Br-] | -73.3 |
| CC(C)OC(=O)CSc1nnc2c(n1)[nH]c1ccc(F)cc12 | 8.22 |
| Cc1ccc(C)c(N2CCN(C(=O)CCCCn3c(=O)[nH]c4ccccc4c3=O)CC2)c1 | -25.2 |
| O=C(c1ccc(-c2ccccc2)c(F)c1)C1CCCN(C(=O)c2cncs2)C1 (centres unmarked) | -18.4 |
| O=C(Nc1ccccc1N1CCN(C(=O)c2ccccc2)CC1)c1ccc2c(c1)OCO2 | -60.7 |
| O=C1CCCc2c1nc(-c1ccco1)n2O | 12.1 |
| Cc1nc([N+](=O)[O-])cn1Cc1cccc2ccccc12 | 10.2 |
| O=C(O)CCc1nc2ccccc2c(=O)[nH]1 | 38.7 |
| COc1ccc(CN(C(=O)CN2C(=O)c3ccccc3S2(=O)=O)C(C(=O)NCC2CCCO2)c2ccncc2)cc1 (centres unmarked) | -10.3 |
| COc1ccc(NC(=O)NNC(=O)c2ccc(Cl)cc2Cl)cc1OC | 13 |
| O=C(O)CCC(=O)N1CCOc2ccc(Cl)cc21 | 2.92 |
| O=C(Nc1cccc(S(=O)(=O)N2CCCCCC2)c1)C1CCN(C(=O)c2ccc(Cl)cc2)CC1 | -41.9 |
| O=C1Nc2ccccc2N(O)N1c1ccc(S(=O)(=O)N2CCCCCC2)cc1 | 1.75 |
| COC(=O)N[C@H](CC(C)=O)c1cccc(C(F)(F)F)c1 | 19.5 |
| CC1CCCC(NC(=O)COC(=O)c2ccc(N(C)C)cc2)C1C (centres unmarked) | -1.77 |
| CCc1c(C)sc2nc3c(C(=O)N4CCOCC4)cc(C(=O)c4ccccc4O)cn3c(=O)c12 | -10.7 |
| CN(C)S(=O)(=O)N1CCN(CC(=O)Nc2ccc(F)cc2)CC1 | -69.7 |
| O=C(NC(Cc1ccccc1)C(=O)O)/C(=C/c1ccc([N+](=O)[O-])cc1)NC(=O)c1ccc(Br)o1 (centres unmarked) | 11.5 |
| O=C(COc1ccc([N+](=O)[O-])cc1)NCc1ccccc1 | -38.9 |
| COc1ccc(NCC(=O)N/N=C/c2cc([N+](=O)[O-])ccc2N2CCCC2)cc1 | -7.82 |
| CCc1ccc2[nH]cc(C(=O)OCCOC)c(=O)c2c1 | 4.42 |
| O=C(N/N=C/c1cn(-c2ccccc2)nc1-c1ccc2c(c1)OCCO2)c1ccncc1 | 15.2 |
| O=C(Nc1ccccc1C(=O)N1CCCC1)c1cccc(S(=O)(=O)N2CCCCC2)c1 | -12.1 |
| CCOC(=O)COc1c(Br)cc(/C=C2\SC(=O)N(CC(=O)N3CCCC3)C2=O)cc1OC | -24 |
| Cc1cccc(NC(=O)CCN2CCN(C/C=C/c3ccccc3)CC2)c1.Cl | -74 |
| O=C(c1ccccc1)n1ccn(-c2ccccc2)c1=S | -14.9 |
